TWEAK-Fn14 inh: blocks TWEAK-Fn14 interaction in a reporter cell assay; TWEAK-stimulated Fn14 reporter cells, luciferase luminescence, 8 h; inhibition, % at 10 µM; hit rate 2% among 360,000; in the data active means inhibition above about 50%
TROY signal inh: blocks TROY-dependent signaling in reporter cells | Q293 LMP1-TROYcd NF-kB luciferase reporter, 4 h | inhibition, % at 10 µM | AID 1347056 | hit rate 0.98% among 360,000;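 active means compounds whose plate-normalised and pattern-corrected inhibition of the luciferase reporter signal at the single screening dose is 50% or more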
TRPM1 prom inh: inhibitors of MITF-driven TRPM1 promoter in melanoma cells | SK-MEL-5 TRPM1 promoter luciferase, 24 h | inhibition, % at 12.5 µM | hit rate 0.83% among 330,000;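 active means mean inhibition across replicates of 60% or more, whatever share of single replicates reaches that level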
Shn3 3UTR inh: Schnurri-3 reporter inhibition in Clone20 osteoblasts; Clone20 osteoblast Shn3 3'UTR firefly luciferase, 24 h; inhibition, % at 12.5 µM; hit rate 0.52% among 360,000; AID 588674;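 active means mean inhibition of at least 75% with every replicate also reaching 75%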;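 further: 0% = median of neutral control wells and 100% = pilot-screen positive control compound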
Peg3 prom inh: Peg3 promoter activity inhibition. inhibition, % at 20 µM. AID 588405. HeLa PEG-Prom luciferase reporter, luminescence, overnight. hit rate 1.7% among 360,000;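 active means inhibition of at least 50% at 20 µM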
LMP1 NFkB inh: Epstein-Barr LMP1 NF-kappaB reporter inhibition. LMP1-induced NF-kappaB luciferase reporter cells, luminescence. inhibition, % at 12.5 µM. hit rate 0.69% among 350,000; in the data active means inhibition above about 41%;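 further: 0% = neutral control wells and 100% = reference inhibitor control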
Numbers without * were called inactive. Most compounds without a hit are left out; they make up all but 4.1% or so of the library.

What do the screens show for `COc1ccc(-c2nnc(N(C)C(=O)c3ccno3)s2)cc1`?
TWEAK-Fn14 inh: 50.1*; TRPM1 prom inh: -79.1; Shn3 3UTR inh: -73.0; Peg3 prom inh: -220.0; LMP1 NFkB inh: 2.8

Results for Cc1ccc(S(=O)(=O)N2CCCCC2C(=O)N(C)c2ccccc2)cc1 (stereo not drawn) ?
TWEAK-Fn14 inh: -19.3; TROY signal inh: -1.4; TRPM1 prom inh: -5.2; Shn3 3UTR inh: 3.9; Peg3 prom inh: 4.9; LMP1 NFkB inh: -4.6

What do the screens show for `O=S(=O)(c1cnc(Cl)c(Cl)c1)N1CCCc2ccccc21`?
TWEAK-Fn14 inh: 24.8; TROY signal inh: -6.8; TRPM1 prom inh: -5.3; Shn3 3UTR inh: -35.4; Peg3 prom inh: 51.5*; LMP1 NFkB inh: -4.2

Results for CCOc1ccc(C2(C)CC(=O)N(C)C2=O)cc1 (stereo not drawn) ?
TWEAK-Fn14 inh: 1.1; TROY signal inh: 1.7; TRPM1 prom inh: -12.2; Shn3 3UTR inh: -7.8; Peg3 prom inh: 2.8; LMP1 NFkB inh: 4.0

What do the screens show for `O=C1C(=O)c2c(ccc3ccccc23)-c2ccccc21`?
TWEAK-Fn14 inh: 101.3*; TROY signal inh: 43.2; TRPM1 prom inh: 98.0*; Shn3 3UTR inh: 96.5*; Peg3 prom inh: 102.0*; LMP1 NFkB inh: 59.5*

How did CCc1ccc(-c2nc(CSCC(=O)NCc3ccco3)c(C)o2)cc1 do in these assays?
TWEAK-Fn14 inh: 65.0*; TROY signal inh: 45.0; TRPM1 prom inh: 35.6; Shn3 3UTR inh: 45.7; Peg3 prom inh: 13.7; LMP1 NFkB inh: 19.0

Results for Cc1ccc(CNc2ncnc3ccc(-c4ccoc4C)cc23)o1 ?
TWEAK-Fn14 inh: 64.9*; TROY signal inh: -4.9; Shn3 3UTR inh: 31.0; Peg3 prom inh: 18.5

How did O=c1[nH]c(=O)n([C@H]2C[C@H](O)[C@@H](CO)O2)cc1C(F)(F)F do in these assays?
TWEAK-Fn14 inh: -22.1; TROY signal inh: 7.1; TRPM1 prom inh: 12.9; Shn3 3UTR inh: 29.9; Peg3 prom inh: 21.9; LMP1 NFkB inh: 45.7*

Results for COC(=O)[C@]12CCCCC=C1N(Cc1cccc3ccccc13)C(=O)[C@H](CC(=O)NCc1ccc(OC)c(OC)c1)C2 ?
TWEAK-Fn14 inh: 97.4*; TROY signal inh: 62.5*

What do the screens show for `CCOC(=O)c1cc([N+](=O)[O-])sc1NC(=O)c1ccc(S(=O)(=O)N2CC3(C)CC2CC(C)(C)C3)cc1` (stereo not drawn)?
TWEAK-Fn14 inh: 10.2; TROY signal inh: 12.6; TRPM1 prom inh: 75.5*; Shn3 3UTR inh: 20.7; Peg3 prom inh: 46.0; LMP1 NFkB inh: 46.1*

Results for CCCOc1ccc(C(=O)NC(=S)NNC(=O)c2c(-c3ccccc3)noc2C)cc1 ?
TWEAK-Fn14 inh: 6.1; TROY signal inh: 9.0; TRPM1 prom inh: -8.2; Shn3 3UTR inh: 47.6; Peg3 prom inh: 9.5; LMP1 NFkB inh: -1.8

Results for Cc1cccc(NC(=O)CN(CC2CCCO2)C(=O)c2cc(S(=O)(=O)N(C)C)ccc2F)c1C (stereo not drawn) ?
TWEAK-Fn14 inh: -8.2; TROY signal inh: -5.2; TRPM1 prom inh: -5.3; Shn3 3UTR inh: -6.0; Peg3 prom inh: 0.3; LMP1 NFkB inh: 1.5

How did Cc1cccc(N2CCN(C(=O)CSc3nnnn3C3CC3)CC2)c1C do in these assays?
TWEAK-Fn14 inh: -16.7; TROY signal inh: -12.9; TRPM1 prom inh: -6.0; Shn3 3UTR inh: -1.9; Peg3 prom inh: -61.5; LMP1 NFkB inh: 1.6

Results for COc1ccccc1N1CCN(C(=O)c2sc3nc(C)nc(N4CCN(c5ccccn5)CC4)c3c2C)CC1 ?
TWEAK-Fn14 inh: 5.6; TROY signal inh: -10.8; TRPM1 prom inh: 11.7; Shn3 3UTR inh: 14.1; Peg3 prom inh: 46.8; LMP1 NFkB inh: 9.4

How did N#C/C(=C\c1ccc(O)c(O)c1)C(=O)N1CCCC1 do in these assays?
TWEAK-Fn14 inh: -34.5; TROY signal inh: -5.2; TRPM1 prom inh: 9.0; Shn3 3UTR inh: -17.7; Peg3 prom inh: 4.8; LMP1 NFkB inh: -6.7

Results for CCc1nc2c(cnn2-c2ccc(F)cc2)c(=O)n1-c1ccc(N2CCC(C)CC2)cc1 ?
TWEAK-Fn14 inh: 65.2*; TROY signal inh: -0.7; TRPM1 prom inh: 21.2; Shn3 3UTR inh: 75.3; Peg3 prom inh: 24.1; LMP1 NFkB inh: 10.7

What do the screens show for `Cc1[nH]c2ccccc2c1CCNC(=O)c1ccc2c(c1[N+](=O)[O-])C(=O)c1ccccc1C2=O`?
TWEAK-Fn14 inh: 36.6; TROY signal inh: -2.4; TRPM1 prom inh: 12.0; Shn3 3UTR inh: -7.5; Peg3 prom inh: 101.5*; LMP1 NFkB inh: 3.7

Results for OCCC1CN(Cc2ccccc2OC2CCCC2)CCN1Cc1ccsc1 (stereo not drawn) ?
TWEAK-Fn14 inh: 6.6; TROY signal inh: -6.5; TRPM1 prom inh: -6.6; Shn3 3UTR inh: 0.0; Peg3 prom inh: 10.9; LMP1 NFkB inh: 10.5

Bioassay records deposited in PubChem by several laboratories.
